Holding throughout (test): NCI-60 one-dose screen, 48 h (100 = growth as untreated, 0 = no growth, -100 = all killed)
Common to all, as to settings: 10 µM unless noted

Assay [1] deals with HCT-15 colon.
Assay [2] has as its system HT29 colon.
In assay [3] the test system is SNB-75 CNS.
Assay [4] concerns SNB-19 CNS.
Assay [5] concerns U251 CNS.
Assay [6] relates to PC-3 prostate.
Assay [7] has as its system SK-MEL-5 melanoma.
In assay [8] the test system is UACC-62 melanoma.
The subject of assay [9] is LOX IMVI melanoma.
Assay [10] has as its system SK-MEL-28 melanoma.
Assay [11] deals with SK-MEL-2 melanoma.
Assay [12] concerns EKVX NSCLC.
Assay [13] has as its system SN12C renal.
The subject of assay [14] is UO-31 renal.
Assay [15] deals with TK-10 renal.
The subject of assay [16] is ACHN renal.
For assay [17], the system named is A498 renal.
The test system of assay [18] is CCRF-CEM leukemia.
In assay [19] the test system is MOLT-4 leukemia.
The test system of assay [20] is CAKI-1 renal.

Compounds without any hit were thinned out: in the full panel of roughly 83,000, 20% have a hit.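 In brief: 96-well plates, 48 h treatment, single concentration, percent growth endpoint.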 Unmarked numbers belong to inactive results. The source made the active and inactive calls. How the source made its calls: active means growth percent below 10; inactive means the rest.

Take `O=C(NNc1nc2cc(F)c(F)cc2n2c(CN3CC4CNCC4C3)ccc12)c1cnccn1` (stereo unspecified): the growth is 23% in assay [1]; 26.3% in assay [2]; 60% in assay [3]; 25.9% in assay [4]; 22.4% in [5]; 22% in assay [6]. Further, the growth in assay [7] was 0.703% (active); in [8], -1.09% (active); in assay [9], 2.25% (active); in assay [10], 27.4%; in [11], 29.2%; in assay [12], 19.5%. Further, the growth is 22.1% in assay [13]; 14.1% in assay [14]; 33.4% in assay [15]; 15% in assay [16]; 35.1% in assay [17]; 9.82% (active) in assay [18]. For the same compound, the growth in assay [19] is 7% (active).
Take `COc1cc(-c2nn(C(C)(C)C)cc2-c2ccnc(NCCCNS(=O)(=O)c3ccccc3)n2)ccc1Cl`: the growth in assay [1] was 60.1%; in assay [2] it was 70.3%; in [3], 49.1%; in [4], 97.2%; in [5], 91.7%; in [6], 54.8%. Besides, the growth in assay [7] is 72.7%; in [8], 78.4%; in [9] it was 62.7%; in [10], 93%; in assay [11] it was 89.6%; in assay [12], 36.5%. Besides, the growth in assay [13] was 52%; in assay [14], 39.4%; in [15], 66%; in [16] it was 77.2%; in assay [20], 27%; in assay [19], 59.6%.
Consider `Cc1ccc2c(c1)C13C(=C2Br)CCCN1C(=O)c1ccccc13` (stereo unspecified), for which the growth in assay [1] is 73%; in assay [2] it was 98.9%; in assay [3], 89.9%; in assay [4] it was 89.2%; in assay [5] it was 97.5%; in [6], 67.9%. Moreover, the growth was 88% in assay [7]; 67.4% in [8]; 103% in assay [9]; 92.5% in assay [10]; 100% in assay [11]; 91.3% in assay [12]. In addition, the growth in assay [13] is 92.5%; in [14] it was 76.5%; in [15] it was 99.9%; in [16], 95.5%; in [20], 75.8%; in assay [18], 79.7%. Further, the growth in [19] is 79.8%.
Turning to `O=C(Nc1nc2ccc([N+](=O)[O-])cc2s1)Nc1ccccc1Br`, the growth in assay [1] is 24.3%; in [2] it was 44.9%; in assay [3], 77.3%; in assay [4], 20.5%; in [5], 10.6%; in [6], 3.13% (active). Besides, the growth in [7] was -3.21% (active); in assay [8], 32.3%; in assay [9] it was 44.8%; in [10] it was 48.8%; in assay [11], 48.1%; in [12], 35.3%. Besides, the growth is 43.4% in assay [14]; 81.1% in assay [15]; 47.3% in [16]; 64.1% in [20]; 21.4% in assay [17]; 37.6% in [18]. Also, in assay [19], the growth was 27.1%.
`C#C[C@]1(O)CC[C@H]2[C@@H]3CC=C4c5sc(-c6ccc(C)cc6)nc5CC[C@]4(C)[C@H]3CC[C@@]21C`: the growth is -2.81% (active) in assay [1]; 98% in assay [2]; -8.57% (active) in assay [3]; 10.9% in assay [4]; 8.46% (active) in assay [5]; -19.9% (active) in [6]. Moreover, the growth was -75.7% (active) in assay [7]; 2.15% (active) in assay [8]; -60.8% (active) in [9]; -57.2% (active) in assay [10]; -2.55% (active) in assay [11]; 54% in assay [12]. Also, the growth in [14] was -7.05% (active); in assay [15], 77.4%; in assay [16] it was 21.5%; in assay [20], 8.16% (active); in assay [17], 113%; in assay [18] it was 6.48% (active).
With `O=C(CN1CCN(c2cc(=O)n(-c3ccccc3)c3ccccc23)CC1)Nc1ccc(F)cc1`, the growth in assay [1] was 69.2%; in assay [2], 81%; in assay [3] it was 77.2%; in [4] it was 77.3%; in [5], 80.2%; in assay [6], 64.6%. Further, the growth in assay [7] is 16.9%; in assay [8], 55.3%; in assay [9], 67.4%; in assay [10], 86.2%; in assay [11] it was 87.9%; in [13] it was 77.7%. The growth in [14] was 40.6%; in assay [15], 73.1%; in assay [16] it was 65.4%; in assay [20], 63.7%; in [17], 53.6%; in assay [18] it was 70%. Also, the growth in [19] is 44.4%.
As to `CCCCCc1ccc(S(=O)(=O)Nc2cccc(-c3csc(NC(=O)CCCCCN4CCN(C)CC4)n3)c2)cc1`, the growth is -7.05% (active) in [1]; 7.36% (active) in assay [2]; 85.9% in assay [3]; 72.3% in assay [4]; 26.2% in assay [5]; 50.3% in [6]. For the same compound, the growth is -66.8% (active) in assay [7]; 63.2% in assay [8]; -83.8% (active) in [9]; -18.9% (active) in assay [10]; 98.3% in assay [11]; 79.8% in assay [13]. In addition, the growth in [14] was 75.9%; in assay [15], 107%; in [16], 86.4%; in assay [20] it was 79.5%; in assay [17] it was 78.7%; in assay [18], 5.75% (active). Moreover, in assay [19], the growth was 3.35% (active).
`CCNC(=O)N1CCc2cc(OC)c(OCCc3ccc(OC)c(N)c3)cc2C1c1ccc(C)cc1C` (stereo unspecified): the growth was 10.4% in assay [1]; 3.09% (active) in assay [2]; 41.5% in assay [3]; 30.1% in assay [4]; 17.8% in assay [5]; 29.1% in [6]. For the same compound, the growth in assay [7] was -7.76% (active); in [8], 24.2%; in assay [9] it was 6.47% (active); in assay [10], 42.5%; in [11], 4.33% (active); in [13] it was 22.6%. Besides, the growth in assay [14] is 30.4%; in [15], 56.1%; in [16], 27.6%; in [20] it was 22.9%; in [17], -5% (active); in assay [18] it was 34.5%. Also, the growth in assay [19] is 29.3%.
For the compound `O=C(NCc1ncc[nH]1)c1ccc(-c2nc3ccc4[nH]ncc4c3c3c2CCCC3)cc1`, the growth in assay [1] was 48%; in assay [2], 22.3%; in [3], 30.1%; in assay [4], 13.9%; in [5], 13.2%; in assay [6], 2.66% (active). In addition, the growth in assay [7] was 8.91% (active); in [8] it was 4.94% (active); in [9], 3.29% (active); in assay [10] it was -1.75% (active); in assay [11] it was -32.6% (active); in [12], 47.9%. Also, the growth in assay [13] was 10.5%; in [14] it was 51.6%; in assay [15], -2.79% (active); in assay [16] it was 42%; in assay [19], -23.5% (active).
As for `O=C(CSc1nc2ccccc2c(=O)n1-c1ccccc1)Nc1cccc(C(=O)/C=C/c2ccccc2Cl)c1`, the growth in assay [1] is 92.7%; in assay [2] it was 102%; in assay [3], 85.6%; in assay [4] it was 93.3%; in assay [5] it was 97.7%; in assay [6], 99.4%. For the same compound, the growth in assay [7] was 99.3%; in [8], 95.5%; in assay [9], 103%; in assay [10], 107%; in [11], 105%; in assay [12], 99.4%. In addition, the growth in [14] is 90.7%; in [15] it was 138%; in [16] it was 103%; in [20], 95.9%; in assay [17] it was 116%; in assay [18] it was 113%. Also, the growth in [19] is 106%.
Turning to `O=C(NNc1nc2cc(F)cc(F)c2n2cccc12)c1cnccn1`, the growth in assay [1] was 24.8%; in [2] it was 26.2%; in [3] it was 49.2%; in assay [4] it was 25%; in assay [5], 16.2%; in assay [6] it was 24.1%. Also, the growth in assay [7] was 14.2%; in assay [8] it was 5.21% (active); in [9] it was 5.06% (active); in assay [10], 25.8%; in assay [11] it was 32.6%; in [12], 8.74% (active). Moreover, the growth in assay [14] is 18.1%; in [15], 21.9%; in assay [16], 14.5%; in assay [17], 11.1%; in assay [18] it was 10.6%; in assay [19] it was 1.8% (active).
`COc1ccc(C(=O)CSc2nc3c(c(Nc4ccc(S(N)(=O)=O)cc4)n2)CCCC3)cc1`: the growth in assay [1] is 88.4%; in assay [2], 96.4%; in assay [3], 119%; in assay [4], 94.1%; in [5] it was 89.9%; in assay [6] it was 83.7%. The growth was 96.6% in [7]; 93.5% in assay [8]; 83% in assay [9]; 110% in assay [10]; 104% in assay [11]; 96.7% in assay [12]. The growth was 81.1% in [14]; 120% in assay [15]; 89.9% in assay [16]; 70.9% in assay [20]; 86.5% in [17]; 83.1% in assay [18]. Further, in assay [19], the growth was 75.7%.
In the case of `O=C(NNc1nc2cc(F)c(F)cc2n2c(CN3CC4CNCC4C3)ccc12)c1ncccn1` (stereo unspecified), the growth in assay [1] is 19.8%; in [2], 23.5%; in assay [3] it was 52.1%; in assay [4], 29.9%; in [5], 17.3%; in assay [6] it was 17.6%. The growth in assay [7] was -33.8% (active); in assay [8] it was -20.1% (active); in assay [9], 1.73% (active); in assay [10], 29.3%; in [11] it was 9.68% (active); in [12], 20%. The growth is 25.8% in assay [13]; 13.6% in assay [14]; 16.2% in [15]; 12.7% in assay [16]; 18.7% in assay [17]; -6.62% (active) in assay [19].
